Active and inactive are the calls of the source. How the source made its calls: active means hit-call score of the fitted dose curve at least 0.9, where 1 is the maximum; inactive means score below 0.9.
Columns and labels:
Conditions in all cases: mRNA level, 48 h; actives raise or lower the signal
HGF (gene 3082) = assay: LTEA_HepaRG_HGF: Life Technologies and Expression Analysis (LTEA) Assay for Hepatocyte Growth Facto (HGF) using HepaRG (AID 2283505)
Method in brief: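 Read-out is HGF transcript level by qRT-PCR, normalized to three housekeeping genes, fitted bidirectionally against 0.5% DMSO vehicle. Human HepaRG cells received test chemicals for 48 h at up to 100 uM.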

[1] = read-out: Intercellular Adhesion Molecule 1 (ICAM1), ICAM1 (gene 3383); assay: LTEA_HepaRG_ICAM1: Life Technologies and Expression Analysis (LTEA) Assay for Intercellular Adhesion Molecule 1 (ICAM1) using HepaRG (AID 2283507)
Method in brief: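 Readout is qRT-PCR mRNA level, normalized to three housekeeping genes and fitted bidirectionally against 0.5% DMSO vehicle. Human HepaRG cultures received compound for 48 h, top concentration 100 uM with half-log dilutions.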

[2] = read-out: Insulin-like growth factor-binding protein 1 (IGFBP1), IGFBP1 (gene 3484); assay: LTEA_HepaRG_IGFBP1: Life Technologies and Expression Analysis (LTEA) Assay for Insulin-like growth factor-binding protein 1 (IGFBP1) using HepaRG (AID 2283508)
Method in brief: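 Thawed HepaRG cells are plated for 48 h, switched to serum-free induction medium, then dosed in duplicate for another 48 h (100 uM top, half-log steps). Lysates in RLT go to qRT-PCR, and gain or loss of signal is fitted relative to vehicle.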

[3] = read-out: Interleukin 6 (IL6), IL6 (gene 3569); assay: LTEA_HepaRG_IL6: Life Technologies and Expression Analysis (LTEA) Assay for Interleukin 6 (IL6) using HepaRG (AID 2283509)
Method in brief: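 Transcript levels, normalized to three housekeeping genes, were quantified by qRT-PCR after 48 h chemical treatment of HepaRG cells. Eight-point half-log series from 100 uM in 0.5% DMSO, duplicates. Fitted both directions against DMSO baseline.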

[4] = read-out: Interleukin 6 Receptor (IL6R), IL6R (gene 3570); assay: LTEA_HepaRG_IL6R: Life Technologies and Expression Analysis (LTEA) Assay for Interleukin 6 Receptor (IL6R) using HepaRG (AID 2283510);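 on AC50: differentiated human HepaRG liver cells in serum-free induction medium; TaqMan qRT-PCR signal normalized to ACTB GAPDH and POLR2A housekeeping genes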
Method in brief: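 HepaRG, 48 h exposure, 8-pt half-log series, top 100 uM, 0.5% DMSO vehicle, duplicates. Read-out: TaqMan qRT-PCR of IL6R transcript, housekeeping-gene normalized. Gain or loss fitted relative to DMSO baseline.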

[5] = read-out: Potassium channel subfamily K member 1 (KCNK1), KCNK1 (gene 3775); assay: LTEA_HepaRG_KCNK1: Life Technologies and Expression Analysis (LTEA) Assay for Potassium channel subfamily K member 1 (KCNK1) using HepaRG (AID 2283511)
Method in brief: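 KCNK1 transcript measured by TaqMan qRT-PCR against three housekeeping genes, after HepaRG cells were treated 48 h with eight half-log concentrations (top 100 uM, 0.5% DMSO). Curves fitted bidirectionally relative to vehicle.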

[6] = read-out: Keratin 19 (KRT19), KRT19 (gene 3880); assay: LTEA_HepaRG_KRT19: Life Technologies and Expression Analysis (LTEA) Assay for Keratin 19 (KRT19) using HepaRG (AID 2283512)
Method in brief: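 KRT19 transcript levels, measured by Fluidigm qRT-PCR against three housekeeping genes, are fitted for gain or loss of signal relative to DMSO. Human HepaRG cells receive test chemicals (top 100 uM, half-log steps, 0.5% DMSO) for 48 hours.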

[7] = read-out: 3-Hydroxy-3-Methylglutaryl-CoA Synthase 2 (HMGCS2), HMGCS2 (gene 3158); assay: LTEA_HepaRG_HMGCS2: Life Technologies and Expression Analysis (LTEA) Assay for 3-Hydroxy-3-Methylglutaryl-CoA Synthase 2 (HMGCS2) using HepaRG (AID 2283504)
Method in brief: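 HepaRG, plated 48 h then switched to serum-free induction media; cmpd 8-pt, max 100 uM, 1/2-log, 0.5% DMSO, n=2, 48 h. HMGCS2 mRNA by Fluidigm TaqMan qRT-PCR, ACTB/GAPDH/POLR2A norm; bidirectional fit vs DMSO.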

[8] = read-out: Insulin Like Growth Factor 1 (IGF1), IGF1 (gene 3479); assay: LTEA_HepaRG_IGF1: Life Technologies and Expression Analysis (LTEA) Assay for Insulin Like Growth Factor 1 (IGF1) using HepaRG (AID 2283506)
Method in brief: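 qRT-PCR readout of IGF1 mRNA, normalized to three housekeeping genes, after 48 h chemical exposure of HepaRG cells. Concentrations: 8-point half-log series, top 100 uM, 0.5% DMSO vehicle. Gain or loss fitted against DMSO baseline.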

[9] = read-out: Hypoxia-inducible factor 1-alpha (Homo sapiens) (UniProt Q16665); assay: LTEA_HepaRG_HIF1A: Life Technologies and Expression Analysis (LTEA) Assay for Hypoxia-inducible factor 1 (HIF1A) Trancription factor using HepaRG (AID 2283503);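 further: HIF1A transcript by TaqMan qRT-PCR normalized to ACTB GAPDH and POLR2A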
Method in brief: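 Gain- or loss-of-signal HIF1A mRNA changes are fitted against a DMSO baseline. HepaRG cultures receive eight concentrations, highest 100 uM, for 48 h in serum-free induction medium with 0.5% DMSO.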

Measured: AC50

Hypoxia-inducible factor 1-alpha (Homo sapiens), sequence (Q16665 whole entry, looked up): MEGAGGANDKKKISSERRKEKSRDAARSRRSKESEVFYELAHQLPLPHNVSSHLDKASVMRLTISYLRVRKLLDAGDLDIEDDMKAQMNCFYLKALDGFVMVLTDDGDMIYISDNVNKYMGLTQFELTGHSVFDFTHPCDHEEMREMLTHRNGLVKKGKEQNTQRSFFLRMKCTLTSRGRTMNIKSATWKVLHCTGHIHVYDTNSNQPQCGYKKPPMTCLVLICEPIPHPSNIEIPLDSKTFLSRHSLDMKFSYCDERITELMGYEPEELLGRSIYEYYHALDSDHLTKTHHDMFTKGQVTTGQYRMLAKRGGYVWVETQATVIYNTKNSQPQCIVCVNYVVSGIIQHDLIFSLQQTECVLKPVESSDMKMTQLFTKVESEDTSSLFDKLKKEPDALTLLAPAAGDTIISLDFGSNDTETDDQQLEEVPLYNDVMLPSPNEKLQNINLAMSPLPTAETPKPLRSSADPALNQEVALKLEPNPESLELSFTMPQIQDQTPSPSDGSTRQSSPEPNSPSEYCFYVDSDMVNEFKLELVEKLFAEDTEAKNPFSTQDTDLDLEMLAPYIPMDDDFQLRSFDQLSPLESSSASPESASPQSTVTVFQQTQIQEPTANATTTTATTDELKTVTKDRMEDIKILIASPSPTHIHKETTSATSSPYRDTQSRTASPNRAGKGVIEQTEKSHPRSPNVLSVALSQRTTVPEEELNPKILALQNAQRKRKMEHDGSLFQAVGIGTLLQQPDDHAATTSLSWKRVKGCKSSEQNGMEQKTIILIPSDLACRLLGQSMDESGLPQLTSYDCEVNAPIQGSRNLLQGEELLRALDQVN

NNC(=O)c1ccncc1
not listed: [7] | [8] | [9]
inactive: all other assays above

O=C(O)[C@H](O)[C@@H](O)C(=O)O
not listed: [9]
inactive: all other assays above

c1ccc(C(O[C@@H]2CCCN(CCc3ccc4c(c3)OCO4)C2)c2ccccc2)cc1
active: [9] 78.3 µM | HGF (gene 3082) 50 µM | [1] 85.3 µM | [2] 86.9 µM | [6] 40.3 µM
inactive: [3] | [4] | [5]

OC[C@H]1O[C@@](CO)(O[C@H]2O[C@H](CO)[C@@H](O)[C@H](O)[C@H]2O)[C@@H](O)[C@@H]1O
not listed: [7] | [8]
inactive: all other assays above

COCc1nnc(-c2ccc[n+]([O-])c2)n1-c1c(Cl)c(Cl)cc2[nH]c(=O)c(=O)[nH]c12
not listed: [7] | [8]
inactive: all other assays above

CCn1nc(C)c2c1C(=O)NCC(c1ccc(O)cc1)=N2
active: [6] 1.84 µM
not listed: [7] | [8]
inactive: all other assays above

C=CCc1cc(S(=O)(=O)c2ccc(O)c(CC=C)c2)ccc1O
active: [9] 91.4 µM | HGF (gene 3082) 79.5 µM | [8] 83.5 µM | [2] 79.6 µM | [3] 93.2 µM | [4] 75.9 µM | [6] 50 µM
inactive: [1] | [5]

Cn1cc[nH]c1=S
not listed: HGF (gene 3082) | [8] | [9]
inactive: all other assays above

CC(C)C(=O)Nc1ccc([N+](=O)[O-])c(C(F)(F)F)c1
active: [7] 72.8 µM | HGF (gene 3082) 66.9 µM | [1] 87.3 µM | [2] 66.7 µM | [3] 85 µM | [6] 23.5 µM
inactive: [4] | [5]

CNC(C)=O
not listed: [7] | [8]
inactive: all other assays above

COc1cc2c(c(OC)c1OC)-c1ccc(OC)c(=O)cc1[C@@H](NC(C)=O)CC2
inactive: HGF (gene 3082) | [1] | [5] | [6]
active: [9] 0.113 µM | [8] 0.123 µM | [2] 0.584 µM | [3] 0.144 µM | [4] 0.432 µM

O=C(NO)C1(NS(=O)(=O)c2ccc(Oc3ccc(F)cc3)cc2)CCOCC1
active: [6] 71.4 µM
not listed: [7] | [8]
inactive: all other assays above

CCCCCCCCN(C)C
not listed: [7] | [8]
inactive: all other assays above

OC(CCl)CCl
not listed: [7] | [8]
inactive: all other assays above

CCc1ccc(O)c(C(C)(C)C)c1
not listed: [7] | [8]
inactive: all other assays above

COS(C)(=O)=O
not listed: [7]
inactive: all other assays above

CC1(C)C(=O)N(Cl)C(=O)N1Cl
not listed: [7] | [8]
inactive: all other assays above

O=S1(=O)CCCO1
not listed: [7]
inactive: all other assays above

NC(N)=O
not listed: [7] | [8]
inactive: all other assays above

Cc1ccc(S(=O)(=O)NC(=O)NN2CCCCCC2)cc1
not listed: [9]
inactive: all other assays above

CC(C)c1nnc2ccc(-c3ocnc3-c3cc(F)ccc3F)cn12
inactive: [9] | [1] | [3] | [4] | [5]
active: [2] 12.8 µM | [6] 18.7 µM

Cc1ncc([C@@H](CCCCCCc2ccc3c(n2)NCCC3)CC(=O)O)cn1
not listed: [7] | [8]
inactive: all other assays above

NC(=O)NN=Cc1ccc([N+](=O)[O-])o1
inactive: [3] | [4] | [6]
active: [7] 13.3 µM | HGF (gene 3082) 12.4 µM | [1] 0.211 µM | [2] 50 µM | [5] 0.223 µM

CCCC(CCC)C(=O)O
not listed: HGF (gene 3082) | [7]
inactive: all other assays above

CCCCCCCCCCCCCCCCOS(=O)(=O)O
not listed: [7] | [8]
inactive: all other assays above

Cn1c(=O)c2[nH]cnc2n(C)c1=O
inactive: HGF (gene 3082) | [8] | [3] | [4] | [5] | [6]

CCCc1ccccc1
not listed: [7] | [8]
inactive: all other assays above
